Data reported in the supplement of paper PMC10981050.
Where a name gives a salt, the structure may show the parent alone.

Each molecule was assayed on MOLM14 (assay: cell viability relative to vehicle control; higher = less cytotoxic). Conditions: 10 µM; SRSF2 genotype: SRSF2 wt/wt.
Method in brief: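 CRISPR-edited mutant clones and isogenic wild-type clones from four leukaemia lines were screened against Selleck bioactive, kinase and epigenetic probe libraries, with identity-inconsistent compounds excluded. Each compound was acoustically dispensed at a single 10 µM dose into 384-well plates holding 2000 cells in 50 µL medium per well. After 48 h the supernatant was removed and CellTiter-Glo luminescence was read. Viability was expressed as percent of the on-plate vehicle control and analysed in Genedata Screener.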
Work on `CCN(CCCc1ccccc1)CCCc1ccccc1` [Alverine Citrate] yielded a cell viability of 87.4%.
Molecule `CC(=O)OCC(=O)[C@@]12N=C(C)O[C@@H]1C[C@H]1[C@@H]3CCC4=CC(=O)C=C[C@]4(C)[C@H]3[C@@H](O)C[C@@]12C` [Deflazacort (Calcort)] has a cell viability of 97%.
In the case of `CS(=O)(=O)Nc1ccc([N+](=O)[O-])cc1OC1CCCCC1`, the cell viability was 98.8%.
`O=C(/C=C/c1ccc(O)c(O)c1)O[C@@H]1C[C@](O)(C(=O)O)C[C@@H](O)[C@H]1O` [Chlorogenic acid] gave a cell viability of 102%.
`Nc1ncnc2c1ncn2C1OC(COP(=O)(O)OP(=O)(O)O)C(O)C1O` (stereo unspecified) showed a cell viability of 95%.
In the case of `C[C@@H]1Cc2c([nH]c3ccccc23)[C@@H](c2c(F)cc(/C=C/C(=O)O)cc2F)N1CC(C)(C)F`, the cell viability was 97.4%.
In the case of `O=C(c1ccccc1)c1ccc2nc(NC(=O)c3csc(C4CCN(c5ncnc6ccsc56)CC4)n3)[nH]c2c1`, the cell viability was 26.5%.
With `CC(C)NCC(O)c1ccc(O)c(O)c1` (stereo unspecified) [Isoprenaline hydrochloride] the cell viability was 96.5%.
In the case of `O=C(Nc1ccc(Br)cc1)c1c(O)cccc1O` [Resorantel], the cell viability was 11.8%.
`Nc1ccn([C@@H]2O[C@H](CO)[C@@H](O)[C@H]2O)c(=O)n1` [Cytidine] gave a cell viability of 89.2%.
`O=C1[C@H]2CCCC[C@H]2C(=O)N1CCCCN1CCN(c2nsc3ccccc23)CC1` [Perospirone hydrochloride] gave a cell viability of 82.5%.
Molecule `COc1cc(C(=O)NS(=O)(=O)c2ccccc2C)ccc1Cc1cn(C)c2ccc(NC(=O)OC3CCCC3)cc12` [Zafirlukast (Accolate)] has a cell viability of 97%.
Molecule `CCn1cc(C(=O)O)c(=O)c2cc(F)c(N3CCNCC3)nc21` [Enoxacin (Penetrex)] has a cell viability of 110%.
`COc1ccc(S(=O)(=O)N(C(C)=O)c2ccccc2/C=C/c2cc[n+]([O-])cc2)cc1` gave a cell viability of 3.3%.
`Cc1cncc(CN2CCC(=C3c4ccc(Cl)cc4CCc4cccnc43)CC2)c1` [Rupatadine Fumarate] gave a cell viability of 64.4%.
`C/C(=C\C(=O)OCCCCCCCCC(=O)O)C[C@@H]1OC[C@H](C[C@@H]2O[C@H]2[C@@H](C)[C@H](C)O)[C@@H](O)[C@H]1O` [Mupirocin calcium] was tested, and the cell viability was 93.4%.
`O=C1[C@H](CC[C@H](O)c2ccc(F)cc2)[C@@H](c2ccc(O)cc2)N1c1ccc(F)cc1` [Ezetimibe (Zetia)] was tested, and the cell viability was 90.1%.
`Cc1cc(F)c(C(=O)Nc2cccc(-c3nncn3C(C)C)n2)cc1-n1cnc(C2CC2)c1` [Selonsertib (GS-4997)] was tested, and the cell viability was 68.5%.
`COc1cc(C(C)=O)ccc1O` [Apocynin (Acetovanillone)] showed a cell viability of 103%.
In the case of `COc1cc2c(cc1OC)[C@@H](Cc1ccc(Oc3cc(C[C@@H]4c5cc(OC)c(OC)cc5CCN4C)ccc3O)cc1)N(C)CC2` [Dauricine], the cell viability was 1.07%.
With `c1ccc2c(CCNc3ccc(Nc4ccncc4)cc3)c[nH]c2c1` the cell viability was 0.5%.
Molecule `O=C(O)c1ccc(Br)c(O)c1` [4-Bromo-3-hydroxybenzoic acid] has a cell viability of 107%.
For `CC(=O)NC[C@H]1CN(c2ccc(N3CCOCC3)c(F)c2)C(=O)O1` [Linezolid (Zyvox)], the cell viability was 85.5%.
Molecule `C[C@H]1[C@H](C)CC[C@]2(C(=O)O)CC[C@]3(C)C(=CC[C@@H]4[C@@]5(C)CCC(=O)C(C)(C)[C@@H]5CC[C@]43C)[C@H]12` [Ursonic acid] has a cell viability of 19.4%.
`CN(C)C(=O)c1ccc(S(=O)(=O)c2ccc(NC(=O)C(C)(O)C(F)(F)F)c(Cl)c2)cc1` (stereo unspecified) was tested, and the cell viability was 84.5%.
Molecule `CC(=O)O[C@H]1CC(=O)OC(C)(C)[C@@H]2CC(=O)[C@]3(C)[C@H](CC[C@@]4(C)[C@@H](c5ccoc5)OC(=O)[C@H]5O[C@]543)[C@@]12C` [Nomilin] has a cell viability of 104%.
In the case of `CC(=O)N1CCC(Nc2cc(C(=O)NC[C@H](O)CN3CCc4ccccc4C3)ncn2)CC1`, the cell viability was 94.5%.
`NCCCC[C@@H]1NC(=O)[C@@H](Cc2ccccc2)NC(=O)[C@H](CC(=O)O)NC(=O)CNC(=O)[C@H](CCCN=C(N)N)NC1=O` [Cyclo (-RGDfK)] was tested, and the cell viability was 101%.
In the case of `Cc1cc(Nc2ncc3c(n2)N(C)C(=O)N(c2cc(NC(=O)c4cccc(C(F)(F)F)c4)ccc2C)C3)n(C)n1` [Pluripotin (SC1)], the cell viability was 7.23%.
In the case of `c1ccc(NCc2ccc(CNc3ccccn3)cc2)nc1`, the cell viability was 92.9%.
`O=c1cc(-c2ccc(O)c(O)c2)oc2c([C@@H]3O[C@H](CO)[C@@H](O)[C@H](O)[C@H]3O)c(O)cc(O)c12` [Orientin] was tested, and the cell viability was 103%.
